Several values for one entry are separate records, joined by “and”; a condition that tells them apart may be missing. Equal entries are not always repeated. About 2,000 (36%) of roughly 5,500 compounds were called active. About 18% were inconclusive and are not listed. Rule as the data show it: active = normalized growth mostly below about 0.91 (no sharp cut-off); inconclusive = no clear call, values can overlap the other calls; inactive = mostly above about 0.92. This is one part of the list.
Experiment: chemical genetic growth profiling, strain panel (AID 1159580);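 also: tested at 20 µM; growth read once vehicle control cultures reached saturation at 30 °C; 1 = growth at the plate median or of vehicle wells; lower values mean less growth of the strain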
Conditions: growth OD

Measured: normalized growth

COc1ccccc1N1CCN(CCCNc2cc(=O)n(C)c(=O)n2C)CC1
inactive: S. cerevisiae deletion strains, locus YJR043C, strain POL32, active compounds read low 1.01 | S. cerevisiae deletion strains, locus YJR075W, strain HOC1, active compounds read low 0.991 | S. cerevisiae deletion strains, locus YKL009W, strain mrt4, active compounds read low 0.976 | S. cerevisiae deletion strains, locus YKL068W, active compounds read low 0.978 | S. cerevisiae deletion strains, locus YKL085W, strain MDH1 (second series), active compounds read low 0.985 | S. cerevisiae deletion strains, locus YKL085W, strain MDH1, active compounds read low 0.985 | S. cerevisiae deletion strains, locus YKL160W, strain elf1, active compounds read low 0.995 | S. cerevisiae deletion strains, locus YKL190W, strain CNB1, active compounds read low 0.986 | S. cerevisiae deletion strains, locus YKR001C, strain vps1, active compounds read low 0.982 | S. cerevisiae deletion strains, locus YKR026C, strain gcn3, active compounds read low 1.02 | S. cerevisiae deletion strains, locus YKR091W, strain srl3, active compounds read low 1.01 | S. cerevisiae deletion strains, locus YLL001W, strain dnm1, active compounds read low 1.02 | S. cerevisiae deletion strains, locus YLL026W, active compounds read low 1.01 | S. cerevisiae deletion strains, locus YLL041C, strain sdh2, active compounds read low 1.01 | S. cerevisiae deletion strains, locus YLR027C, strain aat2, active compounds read low 1.01 | S. cerevisiae deletion strains, locus YLR039C, strain RIC1, active compounds read low 0.937 | S. cerevisiae deletion strains, locus YLR058C, strain SHM2, active compounds read low 0.974 | S. cerevisiae deletion strains, locus YLR102C, strain apc9, active compounds read low 0.988 | S. cerevisiae deletion strains, locus YLR221C, strain rsa3, active compounds read low 1.01 | S. cerevisiae deletion strains, locus YLR258W, strain gsy2, active compounds read low 1.02 | S. cerevisiae deletion strains, locus YLR262C, strain YPT6 (second series), active compounds read low 1.03 | S. cerevisiae deletion strains, locus YLR262C, strain YPT6, active compounds read low 0.857 | S. cerevisiae deletion strains, locus YLR268W, strain sec22, active compounds read low 0.982 | S. cerevisiae deletion strains, locus YLR320W, strain mms22, active compounds read low 1.02 | S. cerevisiae deletion strains, locus YLR330W, strain CHS5, active compounds read low 0.982 | S. cerevisiae deletion strains, locus YLR342W, strain FKS1 (second series), active compounds read low 1.03 | S. cerevisiae deletion strains, locus YLR342W, strain FKS1, active compounds read low 1.01 | S. cerevisiae deletion strains, locus YLR357W, strain rsc2, active compounds read low 1.03 | S. cerevisiae deletion strains, locus YLR370C, strain arc18, active compounds read low 1.03 | S. cerevisiae deletion strains, locus YLR371W, strain rom2, active compounds read low 1 | S. cerevisiae deletion strains, locus YLR384C, strain iki3, active compounds read low 1.02 | S. cerevisiae deletion strains, locus YLR418C, strain cdc73, active compounds read low 0.97 | S. cerevisiae deletion strains, locus YML016C, strain PPZ1, active compounds read low 0.983 | S. cerevisiae deletion strains, locus YML032C, strain rad52, active compounds read low 1.01 | S. cerevisiae deletion strains, locus YML120C, strain ndi1, active compounds read low 1 | S. cerevisiae deletion strains, locus YML124C, strain tub3, active compounds read low 0.997 | S. cerevisiae deletion strains, locus YMR058W, strain fet3, active compounds read low 1.01 | S. cerevisiae deletion strains, locus YMR078C, strain ctf18, active compounds read low 0.981 | S. cerevisiae deletion strains, locus YMR125W, strain sto1, active compounds read low 1.01 | S. cerevisiae deletion strains, locus YMR129W, active compounds read low 1.02 | S. cerevisiae deletion strains, locus YMR205C, strain PFK2, active compounds read low 1.01 | S. cerevisiae deletion strains, locus YMR223W, strain ubp8, active compounds read low 1 | S. cerevisiae deletion strains, locus YMR231W, strain pep5, active compounds read low 1.02 | S. cerevisiae deletion strains, locus YMR263W, strain SAP30, active compounds read low 0.975 | S. cerevisiae deletion strains, locus YMR307W, strain GAS1, active compounds read low 0.969 and 1.01 | S. cerevisiae deletion strains, locus YNL067W, strain RPL9B, active compounds read low 0.977 | S. cerevisiae deletion strains, locus YNL071W, strain lat1, active compounds read low 1.02 | S. cerevisiae deletion strains, locus YNL128W, strain TEP1, active compounds read low 0.983 and 1.01 | S. cerevisiae deletion strains, locus YNL153C, strain GIM3, active compounds read low 0.977 | S. cerevisiae deletion strains, locus YNL175C, strain NOP13, active compounds read low 1 | S. cerevisiae deletion strains, locus YNL197C, strain WHI3, active compounds read low 1 | S. cerevisiae deletion strains, locus YNL209W, strain ssb2, active compounds read low 1.01 | S. cerevisiae deletion strains, locus YNL224C, strain SQS1, active compounds read low 1 | S. cerevisiae deletion strains, locus YNL233W, strain BNI4, active compounds read low 0.986 | S. cerevisiae deletion strains, locus YNL248C, strain rpa49, active compounds read low 1 | S. cerevisiae deletion strains, locus YNL250W, strain rad50, active compounds read low 0.983 | S. cerevisiae deletion strains, locus YNL271C, strain bni1, active compounds read low 0.992 | S. cerevisiae deletion strains, locus YNL298W, strain CLA4, active compounds read low 0.982 | S. cerevisiae deletion strains, locus YNL307C, strain MCK1, active compounds read low 1.01 | S. cerevisiae deletion strains, locus YNL322C, strain KRE1 (second series), active compounds read low 1.01 | S. cerevisiae deletion strains, locus YNL322C, strain KRE1, active compounds read low 0.977 and 1.02 | S. cerevisiae deletion strains, locus YNR049C, strain mso1, active compounds read low 1.02 | S. cerevisiae deletion strains, locus YNR052C, strain pop2, active compounds read low 0.997 | S. cerevisiae deletion strains, locus YOL006C, strain TOP1, active compounds read low 0.959 | S. cerevisiae deletion strains, locus YOL012C, strain htz1 0.738 | S. cerevisiae deletion strains, locus YOL147C, strain pex11, active compounds read low 0.992 | S. cerevisiae deletion strains, locus YOR001W, strain rrp6, active compounds read low 1.02 | S. cerevisiae deletion strains, locus YOR061W, strain CKA2, active compounds read low 0.963 | S. cerevisiae deletion strains, locus YOR069W, strain VPS5, active compounds read low 0.995 | S. cerevisiae deletion strains, locus YOR070C, strain gyp1, active compounds read low 1.01 | S. cerevisiae deletion strains, locus YOR080W, strain dia2, active compounds read low 1.01 | S. cerevisiae deletion strains, locus YOR083W, strain WHI5 (second series), active compounds read low 0.992 | S. cerevisiae deletion strains, locus YOR083W, strain WHI5, active compounds read low 0.989 | S. cerevisiae deletion strains, locus YOR106W, strain vam3, active compounds read low 1.01 | S. cerevisiae deletion strains, locus YOR136W, strain idh2, active compounds read low 0.997 | S. cerevisiae deletion strains, locus YOR144C, strain elg1, active compounds read low 0.996 | S. cerevisiae deletion strains, locus YOR184W, strain ser1, active compounds read low 1 | S. cerevisiae deletion strains, locus YOR265W, strain rbl2, active compounds read low 1.01 | S. cerevisiae deletion strains, locus YOR270C, strain vph1, active compounds read low 1.03 | S. cerevisiae deletion strains, locus YOR290C, strain snf2, active compounds read low 1 | S. cerevisiae deletion strains, locus YOR316C, strain cot1, active compounds read low 0.988 | S. cerevisiae deletion strains, locus YPL051W, strain arl3, active compounds read low 1.01 | S. cerevisiae deletion strains, locus YPL055C, strain LGE1, active compounds read low 0.965 | S. cerevisiae deletion strains, locus YPL078C, strain atp4, active compounds read low 1.03 | S. cerevisiae deletion strains, locus YPL106C, strain sse1, active compounds read low 1.01 | S. cerevisiae deletion strains, locus YPL240C, strain hsp82, active compounds read low 1.03 | S. cerevisiae deletion strains, locus YPL241C, strain CIN2, active compounds read low 1 and 0.997 | S. cerevisiae deletion strains, locus YPR119W, strain clb2, active compounds read low 0.999 | S. cerevisiae deletion strains, locus YPR141C, strain kar3, active compounds read low 0.967 | S. cerevisiae deletion strains, locus YPR163C, strain tif3, active compounds read low 1 | S. cerevisiae deletion strains, locus YPR167C, strain met16, active compounds read low 0.984 | S. cerevisiae deletion strains, strain wtn01, active compounds read low 0.991 | S. cerevisiae strains, strain wild type, active compounds read low 0.997

Source: PubChem BioAssay AID1159580 (chemical genetic matrix, 2015)
